Source: PubChem BioAssay (EPA / NIEHS)
Inconclusive results are not listed. Active and inactive are the calls of the source. The calls were made as follows, unless noted: active = hit-call score of the fitted dose curve at least 0.9, where 1 is the maximum; inactive = score below 0.9.

Key:
[1] = TOX21_p53_BLA_p2_viability: Viability Assessment in the Tox21 HCT-116 p53 Agonism Beta-lactamase Assay, Phase 2 (AID 2283591; active = hit-call score of the fitted dose curve at least 0.9, where 1 is the maximum;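 also: compound exposure lasted 16 h at 37 °C; actives lower the ATP signal meaning cytotoxicity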)
Procedure, shortened: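 HCT116 p53-bla cells, 4000/well, dosed after 5 h plating (217-fold dilution of DMSO stocks) and incubated 16 h at 37C. Viability taken as cellular ATP by CellTiter-Glo luminescence after 30 min RT; signal loss marks cytotoxicity.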

[2] = TOX21_p53_BLA_p3_viability: Viability Assessment in the Tox21 HCT-116 p53 Agonism Beta-lactamase Assay, Phase 3 (AID 2283593; active = hit-call score of the fitted dose curve at least 0.9, where 1 is the maximum;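 also: cells exposed to compound for 16 h before reading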)
Procedure, shortened: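 HCT116 cells, 4000/well, dosed 5 h after plating by pin transfer (217-fold dilution from DMSO stock) and incubated 16 h at 37C, 5% CO2. Viability read as ATP luminescence with CellTiter-Glo after 30 min at room temperature.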

[3] = biological target: Cellular tumor antigen p53 (Homo sapiens) (UniProt P04637); assay: TOX21_p53_BLA_p3_ratio: Tox21 HCT-116 p53 Agonism Beta-lactamase Assay, Ratio, Phase 3 (AID 2283596; active = hit-call score of the fitted dose curve at least 0.9, where 1 is the maximum)
Procedure, shortened: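 HCT116 p53-bla cells (4000/well) given compound in DMSO (217-fold dilution) after 5 h, incubated 16 h at 37C. CCF4-AM substrate 2 h at room temperature; 460/530 nm emission ratio, gain fitted against DMSO.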

[4] = TOX21_p53_BLA_p4_viability: Viability Assessment in the Tox21 HCT-116 p53 Agonism Beta-lactamase Assay, Phase 4 (AID 2283597; active = hit-call score of the fitted dose curve at least 0.9, where 1 is the maximum;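 also: hits lower the luminescence signal meaning cytotoxicity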)
Procedure, shortened: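 We seeded HCT116 p53 reporter cells at 4000/well and waited 5 h. We then added compounds in DMSO at a 217-fold dilution and incubated for 16 h. Viability was read as CellTiter-Glo luminescence after 30 min at RT.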

[5] = biological target: Cellular tumor antigen p53 (Homo sapiens) (UniProt P04637); assay: TOX21_p53_BLA_p5_ratio: Tox21 HCT-116 p53 Agonism Beta-lactamase Assay, Ratio, Phase 5 (AID 2283599; active = hit-call score of the fitted dose curve at least 0.9, where 1 is the maximum)
Procedure, shortened: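 HCT-116 p53-bla cells (4000/well) plated 5 h, dosed with compound (217-fold DMSO dilution) for 16 h at 37 C; CCF4-AM substrate 2 h at room temperature. Activity is the 460/530 nm emission ratio (405 nm excitation), fitted in gain-of-signal direction versus DMSO.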

[6] = TOX21_p53_BLA_p5_viability: Viability Assessment in the Tox21 HCT-116 p53 Agonism Beta-lactamase Assay, Phase 5 (AID 2283600; active = hit-call score of the fitted dose curve at least 0.9, where 1 is the maximum)
Procedure, shortened: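 Compounds, pinned from DMSO at 217-fold dilution, were left on the cells for 16 h. The viability endpoint was ATP content measured by CellTiter-Glo luminescence, where falling signal reflects cytotoxicity.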

[7] = biological target: Cellular tumor antigen p53 (Homo sapiens) (UniProt P04637); assay: TOX21_p53_BLA_p4_ratio: Tox21 HCT-116 p53 Agonism Beta-lactamase Assay, Ratio, Phase 4 (AID 2283601; active = hit-call score of the fitted dose curve at least 0.9, where 1 is the maximum)
Procedure, shortened: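 HCT-116 p53 beta-lactamase reporter cells (4000/well) preincubated 5 h, then compound (217-fold dilution of DMSO stock) for 16 h at 37C. CCF4-AM substrate added 2 h at room temperature; 460/530 nm emission ratio fitted upward versus DMSO.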

[8] = CCTE_Shafer_MEA_dev_firing_rate_mean: CCTE's Neural Network Formation Assay for Mean Firing Rate, Shafer Lab (AID 2284031)
Procedure, shortened: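 Developing rat cortical networks on MEA plates undergo 12-day compound exposure. Firing frequency, averaged across active electrodes, is integrated as area under the curve over four recording days, referenced to DMSO.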

[9] = CCTE_Shafer_MEA_dev_active_electrodes_number: CCTE's Neural Network Formation Assay for Number of Active Electrodes, Shafer Lab (AID 2284040; active = hit-call score of the fitted dose curve at least 0.9, where 1 is the maximum;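 also: potency for loss of active electrodes versus DMSO so lower counts are hits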)
Procedure, shortened: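 Rat cortical primary cultures, 1.5 x 10^5 cells/well, PEI-coated MEA, laminin drop. Continuous exposure DIV 0–12; full media/compound change DIV 5, 9. Readout: electrodes with mean firing ≥5 spikes/min; AUC across days; loss vs DMSO.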

[10] = CCTE_Shafer_MEA_dev_burst_rate: CCTE's Neural Network Formation Assay for Burst Rate, Shafer Lab (AID 2284042)
Procedure, shortened: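 Rat primary cortical cultures on PEI/laminin MEA; compound from plating, re-dosed at DIV 5, 9 media change. Single-electrode bursts/recording length, well mean of active electrodes; AUC over DIV 5–12 recordings; loss-of-signal vs DMSO.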

[11] = CCTE_Shafer_MEA_dev_bursting_electrodes_number: CCTE's Neural Network Formation Assay for Number of Bursting Electrodes, Shafer Lab (AID 2284043; active = hit-call score of the fitted dose curve at least 0.9, where 1 is the maximum;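 also: potency is for loss of bursting electrodes relative to DMSO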)
Procedure, shortened: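 Primary rat cortical neurons plated on 16-electrode MEA wells, exposed from day 0 with compound renewed at DIV 5 and 9. Electrodes bursting ≥1 burst per 2 min counted on days 5, 7, 9 and 12; trapezoidal AUC across days, fitted for loss versus DMSO.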

[12] = CCTE_Shafer_MEA_dev_burst_duration_mean: CCTE's Neural Network Formation Assay for Mean Burst Duration, Shafer Lab (AID 2284045)
Procedure, shortened: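 Primary rat cortical neurons on 48-well 16-electrode MEA plates, exposed from day 0 with renewal at DIV 5 and 9; spontaneous activity recorded on days 5, 7, 9, 12. Well-mean burst duration across bursting electrodes, collapsed as trapezoidal AUC; DMSO baseline.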

[13] = CCTE_Shafer_MEA_dev_inter_network_spike_interval_mean: CCTE's Neural Network Formation Assay for Mean Inter-network Spike Interval, Shafer Lab (AID 2284047)
Procedure, shortened: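 Primary rat cortical neurons on PEI-coated 48-well MEAs (16 electrodes/well) were exposed from plating day 0 to DIV 12, with dosing renewed at DIV 5 and 9. Recordings at DIV 5, 7, 9, 12 were collapsed by trapezoidal AUC, loss-of-signal fit vs DMSO.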

[14] = CCTE_Shafer_MEA_dev_network_spike_number: CCTE's Neural Network Formation Assay for Number of Network Spikes, Shafer Lab (AID 2284048)
Procedure, shortened: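 Primary rat cortical neurons on PEI/laminin 48-well MEA plates, dosed from plating day 0 for 12 days, renewed at DIV 5 and 9. Network spike counts recorded DIV 5, 7, 9, 12, collapsed as trapezoidal AUC; DMSO baseline.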

[15] = CCTE_Shafer_MEA_dev_network_spike_peak: CCTE's Neural Network Formation Assay for Mean Number of Electrodes in Network Spike, Shafer Lab (AID 2284049);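 also: fitted for loss of signal meaning fewer electrodes in network spikes than DMSO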
Procedure, shortened: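 Network-spike peak electrode count from recordings on days 5, 7, 9 and 12 was combined as trapezoidal area under the curve. Rat cortical cultures were treated continuously from plating, with compound renewed at each feed (DIV 5, 9); fits versus DMSO.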

[16] = CCTE_Shafer_MEA_dev_spike_duration_mean: CCTE's Neural Network Formation Assay for Mean Spike Duration, Shafer Lab (AID 2284051);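 also: mean network spike duration pooled as area under curve over DIV 5 to 12 recordings; potency for a decrease in mean network spike duration versus DMSO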
Procedure, shortened: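 Rat cortical primary cultures, 48-well MEA (16 electrodes/well); compound from plating, renewed DIV 5, 9. Network spike duration (AxIS adaptive detector) recorded DIV 5/7/9/12, combined as trapezoidal AUC; loss direction vs DMSO.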

[17] = CCTE_Shafer_MEA_dev_network_spike_duration_std: CCTE's Neural Network Formation Assay for Standard Deviation of Network Spike Duration, Shafer Lab (AID 2284052);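 also: area under curve of spike duration SD across recording days 5 to 12; hits are decreases in network spike duration SD versus DMSO vehicle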
Procedure, shortened: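 Rat cortical cultures, 1.5 x 10^5 cells/well, exposed continuously from plating to DIV 12 with media/compound renewal at DIV 5, 9. Spontaneous activity recorded DIV 5/7/9/12, AxIS adaptive spike detector; AUC across days; negative direction vs DMSO.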

[18] = CCTE_Shafer_MEA_dev_per_network_spike_spike_number_mean: CCTE's Neural Network Formation Assay for Mean Number of Spikes in a Network Spike, Shafer Lab (AID 2284053);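 also: fitted as decrease in spikes per network spike relative to DMSO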
Procedure, shortened: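 Rat cortical primary cultures on 48-well MEA; compound from day 0, re-dosed with full media change DIV 5, 9. Recorded DIV 5, 7, 9, 12; spikes in 0.05 s window at network-spike peak ÷ total network spikes; AUC; loss vs DMSO.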

[19] = CCTE_Shafer_MEA_dev_per_network_spike_spike_percent: CCTE's Neural Network Formation Assay for Percent of Spikes in a Network Spike, Shafer Lab (AID 2284054)
Procedure, shortened: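 Rat primary cortical neurons were grown on 48-well MEA plates (16 electrodes/well), exposed from plating day 0 through day 12, with treatment renewed on DIV 5 and 9. Percent of spikes within 0.05 s network-spike peaks was measured, summarised as AUC across days 5, 7, 9, 12.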

[20] = UKN5_HCS_SBAD2_cell_viability: Viability Assessment in the University of Konstanz (UKN) Leist Lab Neurite Outgrowth Assay in human iPSC-derived immature Dorsal Root Ganglia Neurons (UKN5) (AID 2284056)
Procedure, shortened: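 iPSC-derived immature peripheral neurons (SBAD2) seeded on Matrigel with CHIR99021, SU5402 and DAPT, dosed 1 h later for 24 h. Viability from Hoechst H-33342 and calcein-AM live staining, high-content imaging; bidirectional fit versus DMSO.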

[21] = CCTE_Shafer_MEA_dev_LDH: CCTE's Lactate Dehydrogenase Assay for Cytotoxicity in the Neural Network Formation Assay, Shafer Lab (AID 2284068; active = hit-call score of the fitted dose curve at least 0.9, where 1 is the maximum;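 also: exposure for twelve days from plating with re-dosing on DIV 5 and 9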)
Procedure, shortened: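 Rat cortical primary neurons, MEA culture; dosing day 0–12, full medium plus compound exchange DIV 5, 9. Read-out: LDH enzyme activity, spectrophotometric. DMSO = negative control/baseline; signal loss → cytotoxicity.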

Measured: AC50

Sequence of Cellular tumor antigen p53 (Homo sapiens) (P04637 whole entry, looked up): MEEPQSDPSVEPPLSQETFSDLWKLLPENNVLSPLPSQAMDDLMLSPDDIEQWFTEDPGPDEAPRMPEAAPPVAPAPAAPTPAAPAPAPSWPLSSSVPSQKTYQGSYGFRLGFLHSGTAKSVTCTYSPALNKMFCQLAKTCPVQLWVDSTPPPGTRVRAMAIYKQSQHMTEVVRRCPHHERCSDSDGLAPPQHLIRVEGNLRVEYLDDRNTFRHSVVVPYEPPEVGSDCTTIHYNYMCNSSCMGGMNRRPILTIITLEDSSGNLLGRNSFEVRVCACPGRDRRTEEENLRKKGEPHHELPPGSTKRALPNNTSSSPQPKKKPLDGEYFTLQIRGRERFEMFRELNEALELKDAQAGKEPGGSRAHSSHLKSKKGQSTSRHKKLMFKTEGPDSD

Brc1ccc(Oc2cc(Br)c(Br)cc2Br)c(Br)c1
active: [9] 14.1 µM | [11] 13.6 µM | [15] 10 µM | [16] 10 µM | [18] 10 µM | [19] 13.5 µM | [21] 11.9 µM
inactive: all other assays above
